From PubChem BioAssay
Where “and” joins values, the source holds several entries; their conditions need not be identical. Equal entries are not always repeated. Calls of active or inactive are those of the source. Cut-off read from the data, not from the text of the source, unless noted: active = parasite load remaining mostly below about 12% (no sharp cut-off); inactive = mostly above about 10%. Square brackets hold non-standard residues; d marks the D form. Side chains are listed from the residue outwards. Peptide text beside a SMILES is read from it. * marks the point of attachment. X2 = CCC(C)C(N)C1=NC(C(=O)*)CS1; Orn = NCCC[CH](N)C(=O)O

Assays:
[1] = P. berghei load reduction in hepatocytes – cell-based, HepG2, luciferase luminescence, HepG2 viability, primary screen (AID 624349);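 note: 100% = mean of DMSO negative control wells on the same plate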; conditions: P. berghei liver stage in HepG2, luciferase luminescence, concentration not given here; parasite load remaining: stronger effect = lower value; viability: measured here: HepG2 viability without parasites
[2] = EMT-state selective cytotoxicity in co-culture – imaging, PC-3E GFP, TEM4-18 mCherry, primary screen (AID 1345086;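 active = compounds killing one labelled cell type while sparing the other, by normalised counts and ratio limits, not self-fluorescent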;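 for all read-outs here: cells exposed to compound for 72 h before imaging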;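 for red/green cell ratio (normalised): normalised mesenchymal count divided by normalised epithelial count so high means epithelial killing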); conditions: PC-3E GFP / TEM4-18 mCherry co-culture, imaging cell counts, at 1 µM; for red/green cell ratio (normalised): actives lie on both sides, counts scaled to control wells, 1 = unselective
[3] = viability loss with induced miR-34 in A549 – imaging, A549 dox-inducible miR-34, nuclei and caspase counts, primary screen (AID 1347080;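 active = compounds whose cell count with miR-34 switched on is under 0.7 times the count with it off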); conditions: A549 miR-34 inducible, Hoechst nuclei count, 48 h
[4] = compounds altering viability of human ES cells (AID 493140; call rule not given here;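 note: cells exposed to compounds for four days before counting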); conditions: human embryonic stem cell survival screen; stronger effect = higher value
[5] = MELAS cybrid and Rieske KO viability enhancers – cell-based, MELAS cybrids, Rieske KO mouse fibroblasts, CellTiter-Glo, primary screen (AID 1508586;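 active = mean z-score across replicates of 1.96 or higher in either the MELAS or the Rieske mutant cell line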;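 note: z relative to plate mean and SD of compound and empty wells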); conditions: low glucose
[6] = measured here: epithelial PC-3E GFP cell survival
[7] = measured here: mesenchymal TEM4-18 mCherry cell survival
[8] = stronger effect = lower value, cell number ratio, induced over uninduced
[9] = measured here: relative caspase fold change +Dox/-Dox
[10] = measured here: total cells with miR-34 induction, stronger effect = lower value
[11] = measured here: total cells without miR-34 induction

SMILES	parasite load remaining [1]	viability [1]	red/green cell ratio (normalised) [2]	normalised cell number [2, 6]	normalised cell number [2, 7]	fold change [3, 8]	fold change [3, 9]	cell count [3, 10]	cell count [3, 11]	survival [4]	z-score ([5]; MELAS cybrid survival, CellTiter-Glo 48 h, stronger effect = higher value)	z-score ([5]; Rieske KO mouse fibroblast survival, CellTiter-Glo 72 h)
CCCCCCCCCCCCCCCC(=O)OC[C@H](NC(=O)C(Cl)Cl)[C@H](O)c1ccc([N+](=O)[O-])cc1	77.1% (inactive)	134%	1.04 (inactive)	1.01	1.06	0.906 (inactive)	2.23	10500	11500			
CC[C@@H]1OC(=O)C[C@@H](O)[C@H](C)[C@@H](O[C@@H]2O[C@H](C)[C@@H](O)[C@H](N(C)C)[C@H]2O)[C@@H](CCN2C[C@H](C)C[C@H](C)C2)C[C@@H](C)C(=O)/C=C/C(C)=C\[C@@H]1CO[C@@H]1O[C@H](C)[C@@H](O)[C@@H](OC)[C@H]1OC	64.4% (inactive)	108%	0.98 (inactive)	1.1	1.07	0.885 (inactive)	3.65	12100	13600			
CC(=O)c1cc2ccccc2oc1=O	80.8% (inactive)	96.7%	0.84 (inactive)	1.16	0.98	0.915 (inactive)	1.42	8970	9810	6.92 (inactive)		
O=C(N[C@@H](CO)[C@H](O)c1ccc([N+](=O)[O-])cc1)C(Cl)Cl	85.6% (inactive) and 68.5% (inactive)	77.9% and 95.2%	0.9 (inactive)	1.15	1.04	1 (inactive)	1.84	11600	11600			
CO/N=C(\C(=O)NC1C(=O)N2C(C(=O)OCOC(=O)C(C)(C)C)=C(/C=C\c3scnc3C)CSC12)c1csc(N)n1 (configuration not stated)	101% (inactive) and 42.8% (inactive)	81.5% and 105%	0.92 (inactive)	1.21	1.12	0.904 (inactive)	4.33	11600	12800			
CCC(C)C(N)C1=NC(C(=O)NC(CC(C)C)C(=O)NC(CCC(=O)O)C(=O)NC(C(=O)NCCCCC2NC(=O)C(CC(N)=O)NC(=O)C(CC(=O)O)NC(=O)C(Cc3cnc[nH]3)NC(=O)C(Cc3ccccc3)NC(=O)C(C(C)CC)NC(=O)C(CCCN)NC2=O)C(C)CC)CS1 (stereo not drawn) (cyclo(DNK([Ile-Glu-Leu-X2])[Orn]IFH); configuration not given here)	93.7% (inactive) and 69.5% (inactive)	71.2% and 97.2%	0.87 (inactive)	1.23	1.06	0.838 (inactive)	0.994	10300	12300			
CC(C)C1CCC(C(=O)N[C@@H](Cc2ccccc2)C(=O)O)CC1 (some centres not stated)	74.2% (inactive) and 53.3% (inactive)	105% and 113%	0.92 (inactive)	1.14	1.05	0.867 (inactive)	4.55	11100	12800			
CC(C)CC1NC(=O)C(CCCN)NC(=O)C(C(C)C)NC(=O)C2CCCN2C(=O)C(Cc2ccccc2)NC(=O)C(CC(C)C)NC(=O)C(CCCN)NC(=O)C(C(C)C)NC(=O)C2CCCN2C(=O)C(Cc2ccccc2)NC1=O (configuration not stated) (cyclo(FPV[Orn]LFPV[Orn]L); configuration not given here)	-0.175% (inactive)	12.4%	0.94 (inactive)	0.39	0.37	0.889 (inactive)	1.03	2080	2340			
CC(=O)O[C@]1(C(C)=O)CCC2C3C=C(Cl)C4=CC(=O)CC[C@]4(C)C3CC[C@@]21C (some centres not stated)	113% (inactive) and 26.4% (inactive)	84% and 106%	1.17 (inactive)	1.04	1.21	0.904 (inactive)	1.11	9770	10800			
OC[C@H]1OC([S-])[C@H](O)[C@@H](O)[C@@H]1O.[Au+] (some centres not stated)	51.4% (inactive)	97.6%	0.82 (inactive)	1.15	0.95	0.865 (inactive)	2.52	9290	10700			
COCC1=C(C(=O)OC(C)OC(=O)OC(C)C)N2C(=O)[C@@H](NC(=O)/C(=N/OC)c3csc(N)n3)[C@H]2SC1 (some centres not stated)	42.3% (inactive)	194%	1.05 (inactive)	0.94	0.99	0.924 (inactive)	3.66	12100	13100			
O=C(OC[C@H]1O[C@H](OC(=O)c2cc(O)c(O)c(OC(=O)c3cc(O)c(O)c(O)c3)c2)[C@H](OC(=O)c2cc(O)c(O)c(OC(=O)c3cc(O)c(O)c(O)c3)c2)[C@@H](OC(=O)c2cc(O)c(O)c(OC(=O)c3cc(O)c(O)c(O)c3)c2)[C@@H]1OC(=O)c1cc(O)c(O)c(OC(=O)c2cc(O)c(O)c(O)c2)c1)c1cc(O)c(O)c(OC(=O)c2cc(O)c(O)c(O)c2)c1	58.2% (inactive) and 73.8% (inactive)	119% and 101%	1.23 (inactive)	1.24	1.52	0.602 (active)	1.46	4260	7070			
CC(=O)OCC(=O)[C@@]12OC(C)(C)O[C@@H]1CC1C3C[C@H](F)C4=CC(=O)C=C[C@]4(C)[C@@]3(F)[C@@H](O)C[C@@]12C (some centres not stated)	117% (inactive) and 83.7% (inactive)	77.1% and 96.2%	1.1 (inactive)	1.15	1.26	0.893 (inactive)	0.979	6960	7790			
Cc1nc(N)cc(C[n+]2csc(CCO)c2C)n1	58.2% (inactive)	97.3%	0.91 (inactive)	0.96	0.87	0.946 (inactive)	4.78	12800	13500			
O=C1O[C@H](C(O)CO)C(O)=C1O (some centres not stated)	82.7% (inactive) and 21.4% (inactive)	69.6% and 79.3%	1.21 (inactive)	1.04	1.26	0.918 (inactive)	4.48	12000	13100			
C[C@]12CCC(=O)C=C1C=CC1C2CC[C@@]2(C)C1CC[C@@]21CCC(=O)O1 (some centres not stated)	99.9% (inactive) and 38.4% (inactive)	91.3% and 97%	0.76 (inactive)	1.2	0.92	0.895 (inactive)	1.44	11200	12500			
CCCCC(=O)O[C@]1(C(=O)CO)CCC2C3CCC4=CC(=O)CC[C@]4(C)C3[C@@H](O)C[C@@]21C (some centres not stated)	79% (inactive)	98.3%	1.41 (inactive)	0.69	0.97	0.833 (inactive)	3.05	7620	9140			
CC(=O)Nc1ccc(S(=O)(=O)Nc2onc(C)c2C)cc1	53.8% (inactive)	98%	0.94 (inactive)	1	0.93	0.897 (inactive)	5	11800	13200			
CC(=O)OCC(=O)[C@@]1(OC(C)=O)[C@@H](C)CC2C3C[C@H](F)C4=CC(=O)C=C[C@]4(C)[C@@]3(F)[C@@H](O)C[C@@]21C (some centres not stated)	202% (inactive)	105%	1.18 (inactive)	1.13	1.34	0.928 (inactive)	4.21	7220	7780			
CCC(C)C(=O)O[C@H]1C[C@H](O)C=C2C=C[C@H](C)[C@H](CC[C@@H](O)C[C@@H](O)CC(=O)O)C21 (some centres not stated)	152% (inactive) and 58.6% (inactive)	84.1% and 191%	0.96 (inactive)	1.19	1.14	0.861 (inactive)	5.53	11700	13500			
CC(=O)OCC(=O)[C@@]1(O)CCC2C3CCC4=CC(=O)CC[C@]4(C)[C@@]3(F)[C@@H](O)C[C@@]21C (some centres not stated)	127% (inactive) and 70.7% (inactive)	75.9% and 93.9%	1.57 (inactive)	0.85	1.34	0.879 (inactive)	1.47	6890	7830			
CCOC(=O)C(C)(N)Cc1ccc(O)c(O)c1 (configuration not stated)	15% (inactive)	103%	1.25 (inactive)	0.9	1.12	0.926 (inactive)	3.34	12200	13200			
CCc1cc(Cl)c(OC)c(C(=O)NCC2CCCN2CC)c1O (configuration not stated)			0.67 (inactive)	1.29	0.86	0.847 (inactive)	0.822	7250	8550	1.5 (inactive)		
CC(=O)S[C@@H]1CC2=CC(=O)CC[C@]2(C)[C@H]2CC[C@@]3(C)[C@@H](CC[C@@]34CCC(=O)O4)C12 (some centres not stated)	56.6% (inactive) and 46.1% (inactive)	72.6% and 88.2%	1.24 (inactive)	1	1.25	0.863 (inactive)	2.19	10200	11900			
COc1cc(NS(C)(=O)=O)ccc1Cc1c2ccccc2nc2ccccc12	41.6% (inactive)	143%	0.96 (inactive)	0.32	0.31	0.911 (inactive)	3.12	3640	4000			
CCCCCCCCCCC[C@@H](C[C@H]1OC(=O)[C@H]1CCCCCC)OC(=O)[C@@H](CC(C)C)NC=O	118% (inactive) and 62.8% (inactive)	86.3% and 114%	1.11 (inactive)	0.96	1.07	0.887 (inactive)	2	11500	13000			
C[C@H](N[C@@H](CCc1ccccc1)C(=O)O)C(=O)N1CCC[C@H]1C(=O)O			0.88 (inactive)	1.17	1.03						0.249 (inactive)	-0.206
C[N+](C)(C)CCOP(=O)([O-])OP(=O)(O)OC[C@H]1OC(n2ccc(N)nc2=O)[C@H](O)[C@@H]1O (some centres not stated)	169% (inactive) and 55.3% (inactive)	92.4% and 97.3%	1.29 (inactive)	0.95	1.22	0.9 (inactive)	4.71	12600	14000			
N[C@H](Cc1cc(I)c(Oc2ccc(O)c(I)c2)c(I)c1)C(=O)O	45.9% (inactive)	99.9%	0.97 (inactive)	1.02	0.99	0.92 (inactive)	1.64	11400	12400			
